# Screening data deposited in PubChem by National Center for Advancing Translational Sciences (NCATS).
# Shown are actives, neighbours in structure and some others; about 7.5% of the full set was active somewhere.
# ELG1 genotoxic: induces genotoxicity in HEK293T cells with luciferase-tagged ELG1 | actives 1.3% (n = 330,000) | HEK293T ELG1-luciferase reporter, luminescence, 16 h | Potency, µM (top dose mostly 46 µM), inactives show top-dose activity change, positive = activation, actives largely listed as activators; further: % of control where 0% means no effect; nearly all actives have a fitted effect of over 60% in size
#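 Luminescence read-out: rising ELG1-luciferase signal, reflecting elevated ELG1 protein under genetic stress, flags genotoxic compounds. Cells were treated for 16 hr at 37 °C before ONE-Glo detection.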
# Rab9 promoter act: activates the Rab9 promoter. AID 485297. Huh7 Rab9 promoter-luciferase reporter, luminescence, 24 h. actives 2.8% (n = 320,000). Potency, µM (titrated, usually from 9.22 µM), for the others: at the top dose activation, negative = inhibition, actives largely listed as activators; further: % of control where 0% means no effect; nearly all actives have a fitted effect of over 60% in size
#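 Measured in stably transfected Huh7 cells bearing a Rab9 promoter–luciferase construct: 24 h compound treatment at 37 °C, followed by luminescence detection.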
# FLuc counter: counter-screen for miR-21 project: firefly luciferase inhibitors or activators; P08659; purified FLuc, Km substrates, luminescence inhibition; Potency, µM (titrated, usually from 57.5 µM), inactives show at the highest dose activity change, negative = inhibition, usual class: inhibitors; actives 6.9% (n = 360,000); AID 588342;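 further: plate controls were vehicle for no effect and reference inhibitor for full effect; nearly all actives have a fitted effect of over 55% in size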
# Target sequence (P08659 whole entry, looked up): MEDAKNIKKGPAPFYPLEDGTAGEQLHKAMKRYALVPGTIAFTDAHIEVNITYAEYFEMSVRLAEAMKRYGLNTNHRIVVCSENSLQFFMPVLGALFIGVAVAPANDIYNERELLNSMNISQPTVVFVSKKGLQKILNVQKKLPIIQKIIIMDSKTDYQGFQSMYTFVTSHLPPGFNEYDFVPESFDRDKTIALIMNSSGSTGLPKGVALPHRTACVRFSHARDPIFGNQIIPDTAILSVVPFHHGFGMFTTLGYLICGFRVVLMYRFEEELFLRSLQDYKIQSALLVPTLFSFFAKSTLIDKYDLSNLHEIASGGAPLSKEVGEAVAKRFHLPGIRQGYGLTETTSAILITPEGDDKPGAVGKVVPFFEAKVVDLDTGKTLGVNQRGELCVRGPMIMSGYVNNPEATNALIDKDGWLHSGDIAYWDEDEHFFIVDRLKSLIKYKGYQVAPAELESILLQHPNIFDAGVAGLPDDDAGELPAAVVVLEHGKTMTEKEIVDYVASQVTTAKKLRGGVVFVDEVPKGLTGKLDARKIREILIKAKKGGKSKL
#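 Purified P. pyralis luciferase (10nM final) with 10uM D-luciferin and 10uM ATP (Km levels) in 50mM Tris acetate pH 7.5, 10mM Mg acetate, 0.01% Tween-20, 0.05% BSA; qHTS 6-point titration, ~60 µM downward; luminescence read.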
# KinaseGlo FLuc: counter-screen: inhibitors of Kinase-Glo firefly luciferase; Q27757; Kinase-Glo luciferase, ATP luminescence, 8 min; Potency, µM (highest dose often 38.3 µM), for the others: at the highest dose activity change, negative = inhibition, most hits filed as inhibitors; actives 0.28% (n = 200,000); further: on the % scale 0 is the no-effect control and ±100 the full control effect; nearly all actives have a fitted effect of over 60% in size
#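 Kinase-Glo luciferase light output from ATP and luciferin was measured with 10 uM ATP, within the enzyme's linear range. Buffer: 50 mM imidazole pH 7.2, 50 mM KCl, 7 mM MgCl2, 0.01% Tween 20, 0.05% BSA; luminescence read after 8 min at ambient temperature.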
# NPC1 prom act: activates the NPC1 promoter; Huh7 NPC1 promoter luciferase reporter, 24 h; Potency, µM (doses to about 9.22 µM), inactives show at the top dose activation, most hits filed as activators; actives 2.4% (n = 320,000); further: % of control where 0% means no effect; nearly all actives have a fitted effect of over 60% in size
#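 Stable NPC1-promoter luciferase Huh7 line; cpd (DMSO) 24 h, 37 °C, 5% CO2; Amplite luciferase reagent 10 min RT; luminescence readout. qHTS format.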
# SMN2 splice enh: increases expression of the SMN2 splice variant. HEK293 SMN2-luciferase splicing reporter, luminescence, 30-36 h. Potency, µM (series often up to 46.1 µM), for inactives: top-dose activity change, positive = activation, usual class: activators. actives 2.8% (n = 210,000); further: % of control where 0% means no effect; nearly all actives have a fitted effect of over 55% in size
#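 HEK293 cells carry an SMN2 […]–luciferase reporter in which exon 7 inclusion puts luciferase in frame. Cells were plated 10-12 h before compound addition, then incubated 30-36 h at 37C. ONE-Glo luminescence was read; sodium butyrate at 4.5 mM final served as control.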
# Starred values were filed as active, the others as inactive; u = inconclusive; x = no result given. The call rests on the fitted dose curve; in most records, active means well fitted curve in the direction sought with a large enough effect; inconclusive means small, poorly fitted or top-dose-only effect, or another doubt; inactive means no such curve, though single readings can be large; an effect the other way counts as inactive or inconclusive. Potency means the concentration at half of the fitted maximal effect.
SMILES,ELG1 genotoxic,Rab9 promoter act,FLuc counter,KinaseGlo FLuc,NPC1 prom act,SMN2 splice enh
CC(C)(CC(=O)O)CC(=O)N1CCN(c2nc3ccc(Cl)cc3s2)CC1,5%,-1%,-17%,x,-2%,x
O=C(Nc1ncc(Cc2ccc(F)cc2)s1)c1ccc2c(c1)CC(c1ccccc1)OC2=O (stereo not given),x,x,-1%,x,x,0%
CN(C)c1ccc(/C=C2\Oc3ccc(C#Cc4cccc(N)c4)cc3C2=O)cc1,8%,x,x,x,x,x
CC(C)CCNC(=O)c1ccc(Cl)c(NC(=O)Cc2ccccc2)c1,-1%,-2%,-11%,7%,-1%,9%
COc1ccc(CSc2nc3ccncc3n2Cc2nc(-c3ccc(OC)c(OC)c3)oc2C)cc1,x,x,4.8µM*,x,x,u
CC1CCN(C(=O)CSCc2ccc(Cl)cc2)CC1,15µM*,3.2µM*,19µM*,-3%,u,u
COc1ccc(Nc2nc(N)nc(CCl)n2)cc1,u,-48%,6µM*,x,x,x
COc1cccc([C@@H]2Oc3ccc(OC)cc3C(=O)[C@H]2OC(=O)NCCOc2ccccc2)c1,x,x,x,1%,x,8%
Cc1ccc(NC(=O)Nc2cccc([N+](=O)[O-])c2)cc1F,2%,17%,11µM*,x,u,x
CCc1ccccc1NC(=O)Nc1ccsc1C(=O)OC,3%,1%,u,x,-5%,x
Clc1ccccc1CSc1nnc(-c2ccncc2)o1,9%,u,17µM*,-7%,u,10µM*
Fc1ccc(-n2ncc3c(NC4CCCCCC4)ncnc32)cc1,x,x,4.8µM*,x,x,x
CCOC(=O)c1csc(-c2ccc3c(c2)CCO3)n1,u,2.2µM*,4.8µM*,x,3.5µM*,x
Cc1nc(S/C(=C/c2ccc(OCc3ccc(C(=O)O)cc3)cc2)C(=O)O)n[nH]1,0%,-4%,27µM*,1%,6%,-31%
O=C(N/N=C/c1cccnc1)c1ccc2c(c1)OCCO2,u,3.2µM*,6µM*,u,u,8.9µM*
CN(Cc1ccccc1)c1nnc(NC(=O)Nc2cccc(Br)c2)s1,x,x,-13%,x,x,x
O=C(COC(=O)CN1C(=O)c2ccccc2C1=O)NC1CCCC1,0%,-1%,1%,x,-3%,x
CCOC(=O)c1sc(NC(=O)c2ccc(Cl)s2)cc1C,2.3µM*,1µM*,0.6µM*,-1%,u,7.9µM*
CS(=O)(=O)n1nc(OC(=O)c2cc(Br)ccc2Cl)cc1N,2%,1%,u,1%,-3%,6%
Cc1ccc(/C=N/c2sc3c(c2C#N)CCC3)s1,u,u,0.67µM*,-13%,u,7.1µM*
Cc1c(C(=O)Nc2nccs2)oc2ccc(Br)cc12,9.2µM*,x,x,x,x,x
CN(CC(=O)Nc1cccc(C#N)c1)S(=O)(=O)c1cc2c(cc1Cl)NC(=O)CO2,x,x,-8%,x,x,x
Cc1cccc(NC(=O)Cn2c(=O)n(Cc3ccccc3)c(=O)c3sc4ccccc4c32)c1,x,x,-3%,x,x,1%
O=C(COC(=O)Cc1ccccc1F)Nc1cccc(S(=O)(=O)NC2=NCCCCC2)c1,2%,-6%,4%,0%,-4%,-3%
COc1cc(/C=C2\C(=N)N3N=C(S(C)(=O)=O)SC3=NC2=O)ccc1OC(=O)c1ccco1,-1%,2%,19µM*,x,0%,x
CCc1ccc(C(=O)Nc2nc(C)cs2)s1,u,-16%,0.95µM*,x,-12%,x
C(=N\Nc1nc2ccccc2[nH]1)/c1ccncc1,u,u,u,-5%,u,-9%
Cc1nc(C#N)c(N/N=C/c2c(F)cccc2Cl)o1,5%,19%,24µM*,-1%,10%,u
CC(=O)c1cccc(NC(=O)Nc2ccc3c(c2)N(C)C(=O)CS3)c1,-31%,-10%,15µM*,1%,1%,-19%
CCN(C[C@H]1N[C@@](Cc2ccccc2)(C(=O)OC)[C@H]2C(=O)N(C)C(=O)[C@@H]12)C(=O)NC(C)C,1%,x,x,x,x,x
